A selection: hits, their analogues and other compounds. The true share with any hit is near 3.7%.
PTHR1 ag – qHTS for PTHR1 Agonists: Primary Screen; Parathyroid hormone/parathyroid hormone-related peptide receptor (Homo sapiens), Q03431; HEK293 GP2 PTHR1 cells, GloSensor cAMP luminescence, 1 h; Potency, µM (highest dose often 115 µM), without a hit: at the top dose activation, hits mostly activators; 410,000 compounds, 0.075% hits; AID 743266, 2014; note: potency is the fitted concentration of half-maximal effect; nearly all actives have a fitted effect of over 55% in size
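HEK-293-derived GP2 cells expressing PTHR1 and a GloSensor cAMP reporter, 3,000/well, plated overnight, given luciferin plus IBMX (each 0.5 mM as added) for 1 h at 37 °C, then compound for 1 h at 37 °C. Luminescence was read after 15 min at room temperature.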
RGS4 inh – Inhibitors of Regulator of G Protein Signaling (RGS) 4: qHTS | Regulator of G-protein signaling 4 (Homo sapiens), P49798 | Transcreener GDP fluorescence polarization, RGS4-accelerated GTP hydrolysis | Potency, µM (doses to about 114 µM), for inactives: at the top dose activity change, negative = inhibition, actives largely listed as inhibitors | 390,000 compounds, 0.039% hits | AID 504845, 2011; note: potency is the fitted concentration of half-maximal effect; % is set by controls: 0 for no effect and ±100 for the full control effect; nearly all actives have a fitted effect of over 75% in size
Target sequence (P49798 whole entry, looked up): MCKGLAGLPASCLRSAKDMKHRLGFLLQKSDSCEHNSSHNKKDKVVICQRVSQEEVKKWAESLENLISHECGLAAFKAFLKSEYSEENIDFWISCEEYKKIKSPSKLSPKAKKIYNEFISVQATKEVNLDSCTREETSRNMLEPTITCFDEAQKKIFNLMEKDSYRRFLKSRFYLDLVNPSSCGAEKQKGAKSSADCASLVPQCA
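MLSMR compounds (23 nl, pin-transferred) preincubated 10 min at room temperature with a 500nM (2x) first reagent, then RGS4 at 900nM (2x) plus Transcreener GDP mix added; fluorescence polarization (620/688 nm) read before and after 90 min at 30 °C.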
DRD3 agonist – qHTS of D3 Dopamine Receptor Agonist: qHTS. AID 652048, 2013. D(3) dopamine receptor (Homo sapiens), P35462. max activation, %. 410,000 compounds, 0.58% hits. D3R DiscoveRx beta-arrestin cells, luminescence, 90 min; in the data active = max activation above about 30%; note: 0% is about no effect
Target sequence (P35462 whole entry, looked up): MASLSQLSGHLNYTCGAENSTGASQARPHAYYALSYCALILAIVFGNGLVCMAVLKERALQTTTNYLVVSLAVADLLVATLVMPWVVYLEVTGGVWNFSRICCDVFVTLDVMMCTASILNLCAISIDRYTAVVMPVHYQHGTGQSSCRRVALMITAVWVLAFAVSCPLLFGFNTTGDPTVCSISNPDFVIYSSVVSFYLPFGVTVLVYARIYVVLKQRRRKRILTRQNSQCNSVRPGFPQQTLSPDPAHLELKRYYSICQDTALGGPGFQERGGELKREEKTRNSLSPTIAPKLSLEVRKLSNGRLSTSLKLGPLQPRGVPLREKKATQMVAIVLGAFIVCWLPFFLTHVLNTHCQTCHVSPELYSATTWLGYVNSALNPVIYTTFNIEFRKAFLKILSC
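Agonist mode: compounds and dopamine controls were applied to plated cells for 90 min at 37 degrees C after an overnight attachment at 1500 cells/well. Luminescent read-out followed 30 - 60 minutes at room temperature with DiscoveRx detection reagent.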
BRCA1 expr up – qHTS Assay to Identify Small Molecule Activators of BRCA1 Expression; MCF7-BRCA1-FFLuc reporter, luminescence, 48 h; response scale: scaled: vehicle 0%, 10 µM genistein 100%; Potency, µM (series often up to 46.1 µM), for inactives: at the highest dose activation, actives largely listed as activators; 380,000 compounds, 1.1% hits; AID 624202, 2012; note: potency is the fitted concentration of half-maximal effect; nearly all actives have a fitted effect of over 80% in size
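First, MCF7-BRCA1-FFLuc cells (2000/well) attach for 2 h; next, compounds are pin-added and incubated 48 h at 37 °C; finally, luciferase reagent is added and luminescence read after 15 min.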
B2AR arrestin – qHTS assay of beta-arrestin-biased ligands of beta2-adrenergic receptor | AID 492947, 2010 | Beta-2 adrenergic receptor (Homo sapiens), P07550 | beta-arrestin recruitment to beta2AR, cell-based reporter | 330,000 compounds, 0.02% hits | Potency, µM (titrated, usually from 46.1 µM), inactives show top-dose activation, hits mostly activators;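 note: potency is the fitted concentration of half-maximal effect; 0% = DMSO controls and full agonism = EC100 isoproterenol or metaproterenol; nearly all actives have a fitted effect of over 65% in size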
DRD3 antagonist – qHTS of D3 Dopamine Receptor Antagonist: qHTS. AID 652054, 2013. D(3) dopamine receptor (Homo sapiens), P35462. 360,000 compounds, 2.5% hits. max response, negative = inhibition, %. D3R cells, DiscoveRx beta-arrestin luminescence, antagonist mode; active compounds read low; in the data active = max response below about -50%; inconclusive = no clear call, values can overlap the other calls; note: % is set by controls: 0 for no effect and ±100 for the full control effect
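Cells plated overnight at 1500 cells/well, then exposed to library compounds with dopamine controls for 90 minutes at 37 degrees C. DiscoveRx reagent added for 30–60 minutes at room temperature; luminescence read, quantitative HTS format.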
Numbers without * were called inactive; i = inactive; ? = inconclusive; . = no result shown; [ ] = another dose, or the depositor's remark. Unless noted, calls come from the whole dose curve; as a rule, active = well fitted curve in the direction sought with a large enough effect; inconclusive = small, poorly fitted or top-dose-only effect, or another doubt; inactive = no such curve, though single readings can be large; an effect the other way counts as inactive or inconclusive.

SMILES | PTHR1 ag | RGS4 inh | DRD3 agonist | BRCA1 expr up | B2AR arrestin | DRD3 antagonist
NCCCC[C@H](NC(=O)[C@@H]1CCCN1C(=O)[C@@H]1CSSC[C@H](NC(=O)CNC(=O)CNC(=O)CN)C(=O)N[C@@H](Cc2ccc(O)cc2)C(=O)N[C@@H](Cc2ccccc2)C(=O)N[C@@H](CCC(N)=O)C(=O)N[C@@H](CC(N)=O)C(=O)N1)C(=O)NCC(N)=O | . | . | -16 | . | . | .
O=C(Nc1nccs1)c1ccc(COc2ccccc2)o1 | i | 7% | 1 | 5.6µM* | 0% | 1
CCC(C)(C)C1CCC2(CC1)NC(=O)N(CC(=O)NC(C)CCc1ccccc1)C2=O (stereo unspecified) | i | 4% | 9 | -17% | 0% | -3
O=C(c1cc(C2CC2)nc2ccc(Br)cc12)N1N=C(C(F)F)CC1(O)C(F)F (stereo unspecified) | 0%[57.5 µM] | -19% | -1 | -3% | 0% | -62*
COCCNCCCCOc1ccc(Br)cc1C | -20% | 15% | -31 | -48% | 0% | 0
NNC(=O)c1cc2c(ccc3ccccc32)o1 | ? | 7% | 0 | -13% | 0% | -5
CN1CCCN(C(c2ccccc2)c2ccc(Cl)cc2)CC1 (stereo unspecified) | -59% | -20% | -85 | -32% | 0% | -113*
O/N=C/c1cn(-c2ccccc2)nc1-c1cccnc1 | i | 18% | -3 | -21% | 0% | -16
CC(=O)c1ccc(N2CCN(C(=O)CCS(=O)(=O)c3ccc4c(c3)CCN4C(C)=O)CC2)cc1 | -21% | -1% | 3 | 2% | -1% | 26
COc1cc(C(=O)NCC(c2cccs2)N2CCc3ccccc32)cc(OC)c1OC (stereo unspecified) | -1% | 1% | 6 | -31% | 0% | 2
CC1(C)CC(=O)C(C(O)c2cccc([N+](=O)[O-])c2)C(C)(C)N1 (stereo unspecified) | -6% | 2% | 2 | 1% | 0% | -19
CC(=O)OCC(NC(=O)C(COCc1ccccc1)NC(=O)OC(C)(C)C)C1OC(n2ccc(=O)[nH]c2=O)C(OC(C)=O)C1OC(C)=O (stereo unspecified) | . | -1% | . | . | . | .
O=C(c1cc(C2CC2)nc2ccccc12)N1N=C(C(F)F)CC1(O)C(F)F (stereo unspecified) | i | 13% | 1 | -14% | 0% | 22
O=C(N/N=C/c1ccccn1)c1cc(-c2ccc(Br)cc2)nc2ccccc12 | ? | 2% | -52 | -82% | 0% | -95*
COc1cccc(OCCOc2ccccc2[N+](=O)[O-])c1 | -28% | -17% | -7 | ? | . | -23
CC(C)C[C@H]1CNC(=S)N1C[C@H]1CCCN1C[C@H](Cc1ccccc1)N1C[C@H](Cc2ccc(O)cc2)N(CC2CCCCCC2)C1=S | i | . | 9 | -71% | . | 32
COC(=O)c1ccc(CN2CCCC(CO)(Cc3ccccc3F)C2)cc1 (stereo unspecified) | i | -7% | -19 | -6% | 0% | -88*
CC(=O)[C@@]1(O)CC[C@H]2[C@@H]3C=C(Cl)C4=CC(=O)CC[C@]4(C)[C@H]3CC[C@@]21C | . | . | -15 | . | . | .
COc1cc(C)ccc1OCc1cc(C(=O)N(Cc2c(C)nn(C)c2C)C2CC2)no1 | -18% | 26% | 19 | 13µM* | 0% | 16
C/C(=N/NC(=O)CN(c1ccccc1)S(=O)(=O)c1ccccc1)c1ccccc1O | i | 6% | -21 | -61% | 0% | -52*
COc1cc(C(=O)C(=O)N2CCC(Cc3ccccc3)CC2)cc2ccccc12 | i | . | -3 | . | . | 0
CCCCOc1ccc(Br)cc1/C(C)=N/NC1=NCCN1 | -16%[57.5 µM] | -12% | -22 | -90% | 0% | -26
COc1ccc(OC)c(NC(=O)C2CC(=O)N(CCc3ccccc3)C2)c1 (stereo unspecified) | i | -3% | 1 | 1% | 0% | -3
Cc1cc(C(=O)Nc2ncn[nH]2)ccc1[N+](=O)[O-] | -6% | 1% | 34* | -1% | 0% | -10
CC1CN(CCCCSc2ccc(Cl)cc2)CC(C)O1 (stereo unspecified) | 18% | 40% | 9 | -13% | ? | 7
SMILES | PTHR1 ag | RGS4 inh | DRD3 agonist | BRCA1 expr up | B2AR arrestin | DRD3 antagonist
CSCC[C@H](CO)NC(=O)[C@H]1O[C@@H](n2cnc3c(N)ncnc32)[C@H](O)[C@@H]1O | i | . | 8 | -37% | . | 2
O=C(CCc1nnc(CCCCc2ccccc2)o1)NCCC1CCCCO1 (stereo unspecified) | -4% | -14% | -2 | -18% | 0% | 2
Cc1cc(C)c2c(CN(Cc3ccccc3)Cc3ccccc3)cc(=O)oc2c1 | -41% | . | -3 | -13% | . | ?
Cc1cccc(C)c1NC(=O)C[N+](C)(C)CC(O)COc1cccc2ccccc12 (stereo unspecified) | -3% | 17% | -15 | -29% | 0% | -52*
CCc1nc2ccc(C(=O)N(C)CCN(C)C)cn2c1N(C)Cc1cc2ccccc2s1 | -21% | . | -27 | -11% | . | -69*
CCCCOc1nnc(-c2ccc(OCC)cc2)c2ccccc12 | -11% | -23% | 15 | . | . | .
OC(c1ccc(-c2ccccc2)cc1)c1ncc(-c2ccc(F)cc2)[nH]1 (stereo unspecified) | -94% | . | -8 | 0% | . | -7
CCOc1ccc(-c2cn3ccccc3n2)cc1[N+](=O)[O-] | -2% | -29% | 6 | 4µM* | -1% | -17
COc1ccccc1N1CCN(C(CNC(=O)C2CCCCC2)c2cccnc2)CC1 (stereo unspecified) | -31% | 22% | -14 | -4% | 0% | -71*
COC(=O)c1ccc(CN2CCCC(C(=O)c3cc(F)ccc3OC)C2)cc1 (stereo unspecified) | i | 16% | -17 | 0% | -1% | -95*
COc1ccc(C[C@@H]2OC3(C=CC(=O)C=C3)O[C@H]2Cc2ccc(OC)cc2)cc1 | -11% | ? | -13 | -94% | . | -118*
C=CCN1C(=O)c2ccc(C(=O)N3CCN(S(=O)(=O)c4ccc(C(C)C)cc4)CC3)cc2C1=O | -25% | 6% | -1 | -2% | 0% | 11
Cn1cnc(S(=O)(=O)N2CCCCC2c2cc(C(=O)Nc3cccc(C#N)c3)no2)c1 (stereo unspecified) | i | . | -22 | 15% | . | -80*
O=S(=O)(c1ccc(Cl)s1)N1CCN(Cc2ccccc2)CC1 | i | -16% | -10 | -30% | -1% | -59*
O=C(Oc1ccc(Nc2ncnc3ccccc23)cc1)c1cccnc1 | i | 1% | 0 | -18% | 0% | 9
CCN1CCN(S(=O)(=O)c2cc(OCC(=O)NC3CCCCC3)c(C)cc2Cl)CC1 | -47% | 42% | -9 | -63% | 0% | -70*
CC(=O)c1ccc(OCc2cc(C(=O)N(C)CCOc3ccc(C)cc3)no2)cc1 | -35% | -32% | 0 | 4µM* | 0% | -12
Cc1ccc(C(=O)CSC2=C(C#N)C(c3ccco3)C3=C(CC(C)(C)CC3=O)N2)cc1 (stereo unspecified) | -77% | -24% | -1 | -85% | 0% | -59*
CC1CCCN(C(=O)CSc2nnc3ccccn23)C1 (stereo unspecified) | -2% | 1% | 1 | 38% | -1% | 16

Screening results from PubChem.
